# Measured values published in publication PMC7862700, “An all-to-all approach to the identification of sequence-specific readers for epigenetic DNA modifications on cytosine”.
# Columns and labels:
# Test in all cases: DAPPL (digital affinity profiling via proximity ligation, sequencing); 10 mM Tris-HCl pH 7.5, 50 mM NaCl, 1 mM DTT, 4% glycerol, room temperature, 30 min; GST-TFs on glutathione beads, 16-mer random dsDNA library, 0.1% formaldehyde crosslink after washing; high values mean tight binding
# FEV = molecular target: T1, FEV (Homo sapiens, UniProt Q99581 1-238); details: protein: recombinant; tags: N-terminal GST; dsDNA, one strand shown
# T1 sequence: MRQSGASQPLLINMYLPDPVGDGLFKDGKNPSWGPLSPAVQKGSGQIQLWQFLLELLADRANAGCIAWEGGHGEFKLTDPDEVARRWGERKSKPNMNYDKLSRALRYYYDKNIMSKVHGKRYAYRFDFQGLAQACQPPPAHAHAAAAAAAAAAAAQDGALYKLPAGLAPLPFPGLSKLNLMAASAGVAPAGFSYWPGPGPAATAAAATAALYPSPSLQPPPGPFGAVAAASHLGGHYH
# Method in brief: (§1)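 Yeast served to express human transcription factors as GST fusions, which were then captured on glutathione beads and labelled with DNA barcodes. Pooled with a tag-only sample, they were incubated with 200 nmole of a 16-mer random double-stranded DNA library for 30 min at room temperature in Tris/NaCl/DTT/glycerol buffer, washed, crosslinked with 0.1% formaldehyde, ligated by proximity, amplified by PCR and sequenced. Dividing each hexamer's read frequency for a factor by its frequency for the tag-only sample gives the binding signal.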
# ETV5 = ETV5 (Homo sapiens, UniProt P41161 1-510); details: protein: recombinant; tags: N-terminal GST; dsDNA, one strand shown
# Method in brief: as §1
# HSF1 = HSF1 (Homo sapiens, UniProt Q00613 1-529); details: protein: recombinant; tags: N-terminal GST; chain copies: 3; dsDNA, one strand shown
# Method in brief: as §1
# SPIC = molecular target: T2, SPIC (Homo sapiens, UniProt Q8N5J4 1-248); details: protein: recombinant; tags: N-terminal GST; dsDNA, one strand shown
# T2 sequence: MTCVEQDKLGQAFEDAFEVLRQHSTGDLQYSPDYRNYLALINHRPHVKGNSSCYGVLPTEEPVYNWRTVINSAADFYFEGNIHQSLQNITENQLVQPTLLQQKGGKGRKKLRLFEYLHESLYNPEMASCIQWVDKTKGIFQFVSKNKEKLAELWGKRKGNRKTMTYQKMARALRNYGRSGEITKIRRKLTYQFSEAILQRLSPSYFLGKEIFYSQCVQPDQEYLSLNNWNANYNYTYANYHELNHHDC
# Method in brief: as §1
# ELF4 = ELF4 (Homo sapiens, UniProt Q99607 1-663); details: protein: recombinant; tags: N-terminal GST; dsDNA, one strand shown
# Method in brief: as §1
# ELK4 = molecular target: T3, ELK4 (Homo sapiens, UniProt P28324-2 1-405); details: protein: recombinant; tags: N-terminal GST; dsDNA, one strand shown
# T3 sequence: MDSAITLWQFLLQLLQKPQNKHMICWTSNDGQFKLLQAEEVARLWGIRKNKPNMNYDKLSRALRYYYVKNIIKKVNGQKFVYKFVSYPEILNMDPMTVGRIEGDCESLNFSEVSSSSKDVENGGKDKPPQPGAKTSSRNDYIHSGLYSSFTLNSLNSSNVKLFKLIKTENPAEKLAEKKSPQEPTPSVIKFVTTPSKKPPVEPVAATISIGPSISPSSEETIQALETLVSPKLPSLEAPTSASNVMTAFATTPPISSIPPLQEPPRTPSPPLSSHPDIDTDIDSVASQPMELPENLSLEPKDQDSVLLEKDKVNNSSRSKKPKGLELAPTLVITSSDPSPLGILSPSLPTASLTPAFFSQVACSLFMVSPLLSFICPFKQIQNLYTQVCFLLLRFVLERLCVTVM
# Method in brief: as §1
# ETV2 = molecular target: T4, ETV2 (Homo sapiens, UniProt O00321 1-342); details: protein: recombinant; tags: N-terminal GST; dsDNA, one strand shown
# T4 sequence: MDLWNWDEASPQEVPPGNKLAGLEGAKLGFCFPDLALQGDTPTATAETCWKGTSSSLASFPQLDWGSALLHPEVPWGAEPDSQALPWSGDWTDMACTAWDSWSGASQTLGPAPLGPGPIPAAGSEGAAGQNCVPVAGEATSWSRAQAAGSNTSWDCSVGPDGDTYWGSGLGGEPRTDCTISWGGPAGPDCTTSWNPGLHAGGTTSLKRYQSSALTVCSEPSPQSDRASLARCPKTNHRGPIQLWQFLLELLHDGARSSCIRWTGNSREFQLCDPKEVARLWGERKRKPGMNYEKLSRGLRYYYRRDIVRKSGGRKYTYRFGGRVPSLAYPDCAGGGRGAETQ
# Method in brief: as §1
# ELF3 = molecular target: T5, ELF3 (Homo sapiens, UniProt P78545 1-371); details: protein: recombinant; tags: N-terminal GST; dsDNA, one strand shown
# T5 sequence: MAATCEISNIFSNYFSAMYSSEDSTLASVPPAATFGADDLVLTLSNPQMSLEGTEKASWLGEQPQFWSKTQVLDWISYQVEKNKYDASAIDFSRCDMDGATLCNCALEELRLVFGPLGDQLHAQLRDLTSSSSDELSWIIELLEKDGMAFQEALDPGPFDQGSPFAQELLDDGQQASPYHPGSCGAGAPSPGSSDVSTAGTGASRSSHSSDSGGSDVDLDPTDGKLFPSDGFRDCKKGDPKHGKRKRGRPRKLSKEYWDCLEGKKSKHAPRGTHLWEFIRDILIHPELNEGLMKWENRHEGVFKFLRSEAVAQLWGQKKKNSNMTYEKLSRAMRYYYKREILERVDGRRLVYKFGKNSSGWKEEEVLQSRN
# Method in brief: as §1
# CRX = CRX (Homo sapiens, UniProt O43186 1-299); details: protein: recombinant; tags: N-terminal GST; dsDNA, one strand shown
# Method in brief: as §1
# ETV1 = ETV1 (Homo sapiens, UniProt P50549 1-477); details: protein: recombinant; tags: N-terminal GST; dsDNA, one strand shown
# Method in brief: as §1
# ERF = molecular target: T6, ERF (Homo sapiens, UniProt P50548 1-548); details: protein: recombinant; tags: N-terminal GST; dsDNA, one strand shown
# T6 sequence: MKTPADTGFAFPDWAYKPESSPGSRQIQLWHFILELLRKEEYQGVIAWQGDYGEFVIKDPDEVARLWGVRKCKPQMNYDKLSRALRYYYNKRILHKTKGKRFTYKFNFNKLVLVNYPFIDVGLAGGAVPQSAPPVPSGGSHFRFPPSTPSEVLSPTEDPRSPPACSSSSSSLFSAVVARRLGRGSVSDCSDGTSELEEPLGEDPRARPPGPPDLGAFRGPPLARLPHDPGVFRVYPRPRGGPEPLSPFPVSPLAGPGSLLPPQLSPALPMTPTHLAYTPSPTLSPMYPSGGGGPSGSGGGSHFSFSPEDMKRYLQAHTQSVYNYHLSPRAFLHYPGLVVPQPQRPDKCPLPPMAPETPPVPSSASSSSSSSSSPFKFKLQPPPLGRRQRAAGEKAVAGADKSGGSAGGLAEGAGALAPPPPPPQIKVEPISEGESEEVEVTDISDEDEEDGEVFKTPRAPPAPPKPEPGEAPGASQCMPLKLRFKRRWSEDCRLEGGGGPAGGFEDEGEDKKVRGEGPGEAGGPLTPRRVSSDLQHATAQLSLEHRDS
# Method in brief: as §1
# ETV3L = molecular target: T7, ETV3L (Homo sapiens, UniProt Q6ZN32 1-361); details: protein: recombinant; tags: N-terminal GST; dsDNA, one strand shown
# T7 sequence: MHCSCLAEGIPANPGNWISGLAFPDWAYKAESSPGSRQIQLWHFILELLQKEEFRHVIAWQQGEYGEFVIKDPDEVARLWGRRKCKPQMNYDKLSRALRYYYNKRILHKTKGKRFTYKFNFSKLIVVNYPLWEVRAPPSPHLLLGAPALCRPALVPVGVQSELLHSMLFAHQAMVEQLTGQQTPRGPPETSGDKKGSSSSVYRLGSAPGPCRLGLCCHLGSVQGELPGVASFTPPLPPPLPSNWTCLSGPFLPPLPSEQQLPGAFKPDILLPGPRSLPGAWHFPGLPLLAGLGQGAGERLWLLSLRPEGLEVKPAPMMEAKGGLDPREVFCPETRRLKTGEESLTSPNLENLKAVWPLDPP
# Method in brief: as §1
# ETS2 = molecular target: T8, ETS2 (Homo sapiens, UniProt P15036 1-469); details: protein: recombinant; tags: N-terminal GST; dsDNA, one strand shown
# T8 sequence: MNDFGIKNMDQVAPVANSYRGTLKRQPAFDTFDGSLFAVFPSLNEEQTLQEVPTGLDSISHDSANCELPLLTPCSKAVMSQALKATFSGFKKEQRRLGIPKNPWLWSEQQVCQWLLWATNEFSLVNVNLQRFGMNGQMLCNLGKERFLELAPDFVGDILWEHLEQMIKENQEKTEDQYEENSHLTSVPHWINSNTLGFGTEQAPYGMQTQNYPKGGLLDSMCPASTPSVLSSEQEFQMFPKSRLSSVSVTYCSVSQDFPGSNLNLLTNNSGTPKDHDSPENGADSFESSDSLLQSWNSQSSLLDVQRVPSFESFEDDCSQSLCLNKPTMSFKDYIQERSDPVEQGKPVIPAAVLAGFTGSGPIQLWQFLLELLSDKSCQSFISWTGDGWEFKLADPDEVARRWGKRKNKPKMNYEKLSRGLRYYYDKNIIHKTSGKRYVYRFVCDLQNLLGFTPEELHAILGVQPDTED
# Method in brief: as §1
# SPDEF = molecular target: T9, SPDEF (Homo sapiens, UniProt O95238 1-335); details: protein: recombinant; tags: N-terminal GST; dsDNA, one strand shown
# T9 sequence: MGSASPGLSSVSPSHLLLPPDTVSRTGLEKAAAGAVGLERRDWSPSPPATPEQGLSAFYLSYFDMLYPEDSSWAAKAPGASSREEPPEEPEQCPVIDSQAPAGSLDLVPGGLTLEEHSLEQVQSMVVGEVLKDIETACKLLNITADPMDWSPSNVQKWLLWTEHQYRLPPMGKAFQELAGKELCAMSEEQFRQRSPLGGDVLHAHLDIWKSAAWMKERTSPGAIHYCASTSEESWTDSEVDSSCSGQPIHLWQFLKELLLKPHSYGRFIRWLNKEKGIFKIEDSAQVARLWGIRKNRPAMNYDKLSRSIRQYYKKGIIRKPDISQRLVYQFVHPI
# Method in brief: as §1
# ETV7 = molecular target: T10, ETV7 (Homo sapiens, UniProt Q9Y603 1-341); details: protein: recombinant; tags: N-terminal GST; dsDNA, one strand shown
# T10 sequence: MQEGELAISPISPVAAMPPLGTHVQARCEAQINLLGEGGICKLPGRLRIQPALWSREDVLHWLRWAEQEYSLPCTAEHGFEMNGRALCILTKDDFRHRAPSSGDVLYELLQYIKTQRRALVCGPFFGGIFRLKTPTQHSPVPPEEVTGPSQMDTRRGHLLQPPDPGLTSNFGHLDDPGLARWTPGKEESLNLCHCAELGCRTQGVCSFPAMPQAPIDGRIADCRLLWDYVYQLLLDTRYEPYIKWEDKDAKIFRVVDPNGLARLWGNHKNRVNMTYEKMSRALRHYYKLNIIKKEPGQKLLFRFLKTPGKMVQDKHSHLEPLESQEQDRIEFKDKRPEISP
# Method in brief: as §1
# ELF5 = molecular target: T11, ELF5 (Homo sapiens, UniProt Q9UKW6-2 1-255); details: protein: recombinant; tags: N-terminal GST; dsDNA, one strand shown
# T11 sequence: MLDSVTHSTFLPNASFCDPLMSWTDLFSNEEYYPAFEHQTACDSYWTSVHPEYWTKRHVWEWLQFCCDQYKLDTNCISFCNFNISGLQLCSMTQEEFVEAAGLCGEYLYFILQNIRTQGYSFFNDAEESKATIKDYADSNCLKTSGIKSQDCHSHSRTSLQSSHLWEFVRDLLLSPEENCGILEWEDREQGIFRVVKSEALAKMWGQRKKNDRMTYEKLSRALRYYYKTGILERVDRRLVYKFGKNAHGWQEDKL
# Method in brief: as §1
# ETV3 = molecular target: T12, ETV3 (Homo sapiens, UniProt P41162-2 1-143); details: protein: recombinant; tags: N-terminal GST; dsDNA, one strand shown
# T12 sequence: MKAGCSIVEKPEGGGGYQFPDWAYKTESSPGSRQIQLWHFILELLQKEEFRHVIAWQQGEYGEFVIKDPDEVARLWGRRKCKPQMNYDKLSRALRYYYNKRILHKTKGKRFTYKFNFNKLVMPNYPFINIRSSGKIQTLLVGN
# Method in brief: as §1
# ETV6 = ETV6 (Homo sapiens, UniProt P41212 1-452); details: protein: recombinant; tags: N-terminal GST; dsDNA, one strand shown
# Method in brief: as §1
# Chain of ELF4 (Q99607 whole entry): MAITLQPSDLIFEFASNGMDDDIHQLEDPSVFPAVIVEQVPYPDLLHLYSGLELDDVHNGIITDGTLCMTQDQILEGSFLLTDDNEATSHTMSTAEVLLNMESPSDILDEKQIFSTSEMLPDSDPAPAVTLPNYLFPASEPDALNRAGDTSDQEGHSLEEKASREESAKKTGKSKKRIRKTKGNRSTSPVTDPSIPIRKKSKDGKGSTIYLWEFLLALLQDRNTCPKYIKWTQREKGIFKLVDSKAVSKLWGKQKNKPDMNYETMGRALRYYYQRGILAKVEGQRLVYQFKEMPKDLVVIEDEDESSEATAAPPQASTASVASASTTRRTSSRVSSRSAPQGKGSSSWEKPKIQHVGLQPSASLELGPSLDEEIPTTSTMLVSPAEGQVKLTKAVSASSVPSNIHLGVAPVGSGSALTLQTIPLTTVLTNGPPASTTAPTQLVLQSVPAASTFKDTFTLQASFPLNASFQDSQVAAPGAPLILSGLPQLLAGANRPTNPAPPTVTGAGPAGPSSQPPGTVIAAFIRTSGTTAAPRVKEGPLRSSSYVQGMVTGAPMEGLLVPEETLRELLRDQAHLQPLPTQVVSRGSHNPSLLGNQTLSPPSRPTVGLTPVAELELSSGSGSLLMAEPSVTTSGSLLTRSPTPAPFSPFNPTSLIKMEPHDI
# Chain of ETV6 (P41212 whole entry): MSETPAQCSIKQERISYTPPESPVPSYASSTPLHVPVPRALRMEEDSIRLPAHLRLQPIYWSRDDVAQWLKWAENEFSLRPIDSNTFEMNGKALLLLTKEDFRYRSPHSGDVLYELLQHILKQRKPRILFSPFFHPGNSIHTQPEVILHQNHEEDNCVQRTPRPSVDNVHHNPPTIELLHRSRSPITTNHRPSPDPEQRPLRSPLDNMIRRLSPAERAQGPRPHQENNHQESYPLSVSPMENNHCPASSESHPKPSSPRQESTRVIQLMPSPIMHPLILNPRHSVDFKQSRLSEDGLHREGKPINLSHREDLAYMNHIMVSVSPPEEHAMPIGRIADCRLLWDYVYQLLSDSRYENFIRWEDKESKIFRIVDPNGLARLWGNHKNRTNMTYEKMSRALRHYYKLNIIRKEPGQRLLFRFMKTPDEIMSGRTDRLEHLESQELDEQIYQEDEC
# Chain of ETV5 (P41161 whole entry): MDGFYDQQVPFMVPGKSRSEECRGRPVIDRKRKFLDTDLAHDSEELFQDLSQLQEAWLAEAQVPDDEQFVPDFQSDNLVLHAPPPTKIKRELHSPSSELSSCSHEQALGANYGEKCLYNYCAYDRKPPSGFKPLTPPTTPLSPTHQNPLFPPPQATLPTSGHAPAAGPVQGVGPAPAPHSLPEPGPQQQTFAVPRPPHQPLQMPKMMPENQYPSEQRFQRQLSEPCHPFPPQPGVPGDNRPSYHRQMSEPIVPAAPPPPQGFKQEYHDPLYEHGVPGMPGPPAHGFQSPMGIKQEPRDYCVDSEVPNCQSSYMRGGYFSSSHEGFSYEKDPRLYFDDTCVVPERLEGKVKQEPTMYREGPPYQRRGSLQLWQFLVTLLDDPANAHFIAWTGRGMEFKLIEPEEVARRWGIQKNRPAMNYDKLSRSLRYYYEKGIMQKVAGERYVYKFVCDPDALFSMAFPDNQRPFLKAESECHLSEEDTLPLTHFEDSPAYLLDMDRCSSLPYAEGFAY
# Chain of ETV1 (P50549 whole entry): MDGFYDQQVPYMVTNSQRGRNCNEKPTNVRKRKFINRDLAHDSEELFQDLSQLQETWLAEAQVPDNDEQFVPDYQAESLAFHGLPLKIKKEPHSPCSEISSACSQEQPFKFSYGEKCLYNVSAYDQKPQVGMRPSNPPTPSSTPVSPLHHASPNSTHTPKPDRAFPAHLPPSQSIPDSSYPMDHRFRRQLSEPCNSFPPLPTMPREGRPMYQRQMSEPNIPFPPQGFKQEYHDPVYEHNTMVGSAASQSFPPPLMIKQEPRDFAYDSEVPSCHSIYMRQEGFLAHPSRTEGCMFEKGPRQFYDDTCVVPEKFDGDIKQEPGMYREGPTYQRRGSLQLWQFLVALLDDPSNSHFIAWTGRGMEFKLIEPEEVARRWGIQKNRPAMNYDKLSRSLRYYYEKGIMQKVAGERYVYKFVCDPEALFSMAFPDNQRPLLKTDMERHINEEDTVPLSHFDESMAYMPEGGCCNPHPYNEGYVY
# Chain of HSF1 (Q00613 whole entry): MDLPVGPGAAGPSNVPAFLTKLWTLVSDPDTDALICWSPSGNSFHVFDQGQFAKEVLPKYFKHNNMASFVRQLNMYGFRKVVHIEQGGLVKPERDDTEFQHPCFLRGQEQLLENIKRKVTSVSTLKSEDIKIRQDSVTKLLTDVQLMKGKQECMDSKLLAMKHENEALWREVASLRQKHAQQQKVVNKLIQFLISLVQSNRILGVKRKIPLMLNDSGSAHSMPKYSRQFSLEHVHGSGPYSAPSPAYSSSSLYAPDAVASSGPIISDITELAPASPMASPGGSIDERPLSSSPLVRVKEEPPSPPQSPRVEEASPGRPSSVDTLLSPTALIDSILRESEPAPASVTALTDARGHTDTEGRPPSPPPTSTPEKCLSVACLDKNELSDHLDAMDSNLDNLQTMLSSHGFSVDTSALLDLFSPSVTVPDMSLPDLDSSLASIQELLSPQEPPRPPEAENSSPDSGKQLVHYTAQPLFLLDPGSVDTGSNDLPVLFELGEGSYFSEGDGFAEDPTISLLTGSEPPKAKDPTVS
# Chain of CRX (O43186 whole entry): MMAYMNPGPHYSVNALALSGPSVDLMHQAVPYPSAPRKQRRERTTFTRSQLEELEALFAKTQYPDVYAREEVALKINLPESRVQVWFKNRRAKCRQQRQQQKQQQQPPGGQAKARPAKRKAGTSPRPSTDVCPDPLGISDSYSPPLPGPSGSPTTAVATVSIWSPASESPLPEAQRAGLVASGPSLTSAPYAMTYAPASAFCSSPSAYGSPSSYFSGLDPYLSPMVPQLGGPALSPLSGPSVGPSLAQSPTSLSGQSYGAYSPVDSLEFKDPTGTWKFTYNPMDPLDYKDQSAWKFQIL
sequence,measurement,setting,value
ATTTTA,binding signal,FEV,"1.25 fold enrichment (6-mer frequency, TF over GST control)"
same,binding signal,ETV5,"1.23 fold enrichment (6-mer frequency, TF over GST control)"
same,binding signal,HSF1,"1.45 fold enrichment (6-mer frequency, TF over GST control)"
same,binding signal,SPIC,"1.36 fold enrichment (6-mer frequency, TF over GST control)"
same,binding signal,ELF4,"1.32 fold enrichment (6-mer frequency, TF over GST control)"
same,binding signal,ELK4,"1.37 fold enrichment (6-mer frequency, TF over GST control)"
same,binding signal,ETV2,"1.29 fold enrichment (6-mer frequency, TF over GST control)"
same,binding signal,ELF3,"1.23 fold enrichment (6-mer frequency, TF over GST control)"
same,binding signal,CRX,"1.83 fold enrichment (6-mer frequency, TF over GST control)"
same,binding signal,ETV1,"1.25 fold enrichment (6-mer frequency, TF over GST control)"
same,binding signal,ERF,"1.27 fold enrichment (6-mer frequency, TF over GST control)"
same,binding signal,ETV3L,"1.43 fold enrichment (6-mer frequency, TF over GST control)"
same,binding signal,ETS2,"1.33 fold enrichment (6-mer frequency, TF over GST control)"
same,binding signal,SPDEF,"1.23 fold enrichment (6-mer frequency, TF over GST control)"
same,binding signal,ETV7,"1.37 fold enrichment (6-mer frequency, TF over GST control)"
same,binding signal,ELF5,"1.2 fold enrichment (6-mer frequency, TF over GST control)"
same,binding signal,ETV3,"1.26 fold enrichment (6-mer frequency, TF over GST control)"
same,binding signal,ETV6,"1.26 fold enrichment (6-mer frequency, TF over GST control)"
